Laboratory results published in the supplement of paper PMC10849652.
Targets with a hit are over-represented here; the source holds about 7,900 in all. About 0.6% of all pairs of compound and target were hits.

Compound: c1cn2cc(-c3ccc4cn[nH]c4c3)nc(Nc3ccc(N4CCOCC4)cc3)c2n1 [entospletinib]
Assay: log2 fold change, soluble protein after heating vs DMSO (PISA); higher = thermal stabilisation; K562 cells, 10 uM, 30 min; active = over 0.2 and 3.5 SD of the protein, either way, in both replicates (recomputed)
How it was run: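 K562 cells at 2×10^6 cells/mL were treated with 10 μM compound for 30 min. Aliquots were heated for 3 min across 48°C-58°C, pooled, and extracted in PBS with 0.5% NP-40 at 4°C; soluble protein was the supernatant after 21,000xg for 90 min. Soluble protein was quantified by TMTpro 16plex LC-MS/MS with channel sums equalised, and reported as log2 fold change in thermal stability against DMSO controls, with values from duplicates.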

UniProt Q6ZU80, sequence (Q6ZU80 whole entry, looked up): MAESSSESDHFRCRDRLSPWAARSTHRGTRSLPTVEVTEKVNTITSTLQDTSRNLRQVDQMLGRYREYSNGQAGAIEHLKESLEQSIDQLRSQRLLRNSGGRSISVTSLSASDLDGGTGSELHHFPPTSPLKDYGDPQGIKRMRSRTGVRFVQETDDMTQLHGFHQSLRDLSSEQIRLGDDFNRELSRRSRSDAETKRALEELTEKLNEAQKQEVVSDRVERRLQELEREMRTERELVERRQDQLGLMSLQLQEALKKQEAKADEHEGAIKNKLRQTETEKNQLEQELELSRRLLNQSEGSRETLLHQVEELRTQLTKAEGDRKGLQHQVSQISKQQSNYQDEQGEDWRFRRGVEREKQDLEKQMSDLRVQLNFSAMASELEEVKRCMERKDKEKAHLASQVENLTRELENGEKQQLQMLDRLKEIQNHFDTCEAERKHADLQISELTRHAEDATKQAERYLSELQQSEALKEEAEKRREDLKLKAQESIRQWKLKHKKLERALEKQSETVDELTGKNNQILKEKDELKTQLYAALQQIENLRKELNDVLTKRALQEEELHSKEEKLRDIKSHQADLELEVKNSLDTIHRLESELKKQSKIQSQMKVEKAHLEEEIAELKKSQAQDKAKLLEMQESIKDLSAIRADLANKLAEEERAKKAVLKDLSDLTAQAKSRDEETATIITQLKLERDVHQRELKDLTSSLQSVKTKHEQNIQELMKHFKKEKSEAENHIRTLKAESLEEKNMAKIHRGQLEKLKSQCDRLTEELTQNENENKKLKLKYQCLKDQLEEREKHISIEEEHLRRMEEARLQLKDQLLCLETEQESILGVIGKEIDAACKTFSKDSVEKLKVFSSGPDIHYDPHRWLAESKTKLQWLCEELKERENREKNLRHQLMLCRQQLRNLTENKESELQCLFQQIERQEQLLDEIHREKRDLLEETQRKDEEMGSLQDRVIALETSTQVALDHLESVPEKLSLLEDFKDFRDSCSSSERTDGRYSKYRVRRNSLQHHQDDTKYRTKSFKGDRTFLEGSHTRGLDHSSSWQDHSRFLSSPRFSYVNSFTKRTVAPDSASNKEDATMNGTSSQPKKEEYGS
UniProt Q12996, sequence (Q12996 whole entry, looked up): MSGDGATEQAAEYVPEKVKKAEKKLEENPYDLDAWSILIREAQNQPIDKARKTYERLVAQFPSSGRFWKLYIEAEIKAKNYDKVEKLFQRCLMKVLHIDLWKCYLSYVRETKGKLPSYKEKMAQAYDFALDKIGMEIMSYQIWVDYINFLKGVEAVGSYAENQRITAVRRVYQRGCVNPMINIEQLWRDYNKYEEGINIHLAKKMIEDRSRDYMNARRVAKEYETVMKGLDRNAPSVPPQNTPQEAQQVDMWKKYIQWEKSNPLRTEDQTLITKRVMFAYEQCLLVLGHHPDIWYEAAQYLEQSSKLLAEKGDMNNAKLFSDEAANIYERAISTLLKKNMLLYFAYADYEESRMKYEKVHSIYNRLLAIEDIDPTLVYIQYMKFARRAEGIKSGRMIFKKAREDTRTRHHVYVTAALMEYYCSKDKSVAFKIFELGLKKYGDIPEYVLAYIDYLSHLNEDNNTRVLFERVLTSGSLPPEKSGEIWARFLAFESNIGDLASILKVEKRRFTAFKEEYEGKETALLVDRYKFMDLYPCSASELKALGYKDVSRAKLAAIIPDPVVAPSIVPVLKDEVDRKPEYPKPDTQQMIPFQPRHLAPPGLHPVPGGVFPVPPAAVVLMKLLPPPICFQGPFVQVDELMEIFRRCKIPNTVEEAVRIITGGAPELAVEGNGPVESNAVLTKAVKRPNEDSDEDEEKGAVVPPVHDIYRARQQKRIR
UniProt P48509, sequence (P48509 whole entry, looked up): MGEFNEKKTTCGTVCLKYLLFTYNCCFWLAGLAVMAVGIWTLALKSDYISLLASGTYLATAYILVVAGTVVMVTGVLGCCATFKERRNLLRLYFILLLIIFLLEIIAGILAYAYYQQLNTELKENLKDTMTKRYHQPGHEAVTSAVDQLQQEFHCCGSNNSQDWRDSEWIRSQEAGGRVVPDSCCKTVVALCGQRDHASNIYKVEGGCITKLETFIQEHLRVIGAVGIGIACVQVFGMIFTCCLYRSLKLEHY
UniProt P35219, sequence (P35219 whole entry, looked up): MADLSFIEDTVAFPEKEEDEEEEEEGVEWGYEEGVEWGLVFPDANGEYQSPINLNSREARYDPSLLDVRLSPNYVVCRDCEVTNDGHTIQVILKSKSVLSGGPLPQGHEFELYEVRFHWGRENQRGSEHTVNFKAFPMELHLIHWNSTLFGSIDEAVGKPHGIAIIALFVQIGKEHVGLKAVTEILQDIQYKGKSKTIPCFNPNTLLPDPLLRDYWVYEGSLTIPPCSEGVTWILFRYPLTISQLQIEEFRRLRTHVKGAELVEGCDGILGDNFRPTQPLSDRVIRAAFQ
UniProt Q12873, sequence (Q12873 whole entry, looked up): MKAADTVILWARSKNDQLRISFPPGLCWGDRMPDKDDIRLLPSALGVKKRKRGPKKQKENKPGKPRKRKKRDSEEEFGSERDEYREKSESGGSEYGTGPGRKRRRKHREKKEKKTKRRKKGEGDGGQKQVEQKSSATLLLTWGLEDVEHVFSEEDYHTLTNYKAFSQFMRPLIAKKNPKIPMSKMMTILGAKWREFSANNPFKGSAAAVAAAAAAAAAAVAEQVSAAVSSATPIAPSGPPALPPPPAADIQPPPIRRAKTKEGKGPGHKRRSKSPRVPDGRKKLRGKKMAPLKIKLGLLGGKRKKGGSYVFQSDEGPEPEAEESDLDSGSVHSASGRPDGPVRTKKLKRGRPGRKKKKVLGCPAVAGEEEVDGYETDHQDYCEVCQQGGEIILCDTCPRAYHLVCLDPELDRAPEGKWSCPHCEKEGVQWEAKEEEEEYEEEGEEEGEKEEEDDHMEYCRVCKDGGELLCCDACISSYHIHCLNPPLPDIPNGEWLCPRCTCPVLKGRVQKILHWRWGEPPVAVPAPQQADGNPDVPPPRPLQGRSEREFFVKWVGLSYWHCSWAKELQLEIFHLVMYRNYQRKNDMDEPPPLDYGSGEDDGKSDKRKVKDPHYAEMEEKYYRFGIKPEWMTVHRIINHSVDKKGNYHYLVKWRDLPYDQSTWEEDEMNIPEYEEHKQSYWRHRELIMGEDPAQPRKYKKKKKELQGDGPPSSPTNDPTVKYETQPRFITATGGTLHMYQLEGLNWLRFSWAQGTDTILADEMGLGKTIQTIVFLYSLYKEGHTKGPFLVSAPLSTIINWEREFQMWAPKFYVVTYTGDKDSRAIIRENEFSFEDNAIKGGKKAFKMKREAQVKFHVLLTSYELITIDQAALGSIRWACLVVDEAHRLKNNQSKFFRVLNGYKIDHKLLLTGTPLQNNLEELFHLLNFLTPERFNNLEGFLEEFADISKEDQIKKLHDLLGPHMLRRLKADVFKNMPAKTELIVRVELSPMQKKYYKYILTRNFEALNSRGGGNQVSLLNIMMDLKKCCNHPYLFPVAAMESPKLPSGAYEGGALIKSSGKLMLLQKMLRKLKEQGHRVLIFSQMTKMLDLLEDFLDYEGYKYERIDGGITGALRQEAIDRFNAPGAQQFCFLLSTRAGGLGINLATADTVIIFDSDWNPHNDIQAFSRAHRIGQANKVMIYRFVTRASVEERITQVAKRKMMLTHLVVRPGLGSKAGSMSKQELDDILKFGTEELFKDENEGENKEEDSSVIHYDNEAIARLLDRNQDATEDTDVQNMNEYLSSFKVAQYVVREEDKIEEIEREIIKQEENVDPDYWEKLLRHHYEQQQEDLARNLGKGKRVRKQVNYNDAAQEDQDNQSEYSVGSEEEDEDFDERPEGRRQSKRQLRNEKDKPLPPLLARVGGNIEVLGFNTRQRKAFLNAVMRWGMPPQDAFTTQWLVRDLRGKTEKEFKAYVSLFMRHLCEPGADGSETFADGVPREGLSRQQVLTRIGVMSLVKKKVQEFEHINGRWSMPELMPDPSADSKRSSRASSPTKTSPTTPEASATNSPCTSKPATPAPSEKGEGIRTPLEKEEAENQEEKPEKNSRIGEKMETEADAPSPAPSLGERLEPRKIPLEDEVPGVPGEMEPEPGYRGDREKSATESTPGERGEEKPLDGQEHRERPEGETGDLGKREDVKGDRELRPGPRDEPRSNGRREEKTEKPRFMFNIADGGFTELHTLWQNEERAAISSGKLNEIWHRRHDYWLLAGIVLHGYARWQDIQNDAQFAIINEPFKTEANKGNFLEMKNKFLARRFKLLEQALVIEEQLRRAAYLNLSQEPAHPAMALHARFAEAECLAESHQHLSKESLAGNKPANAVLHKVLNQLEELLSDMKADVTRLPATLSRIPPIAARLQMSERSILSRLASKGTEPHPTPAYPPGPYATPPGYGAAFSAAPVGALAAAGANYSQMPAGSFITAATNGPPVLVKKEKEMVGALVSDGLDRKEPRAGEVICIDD
UniProt P05937, sequence (P05937 whole entry, looked up): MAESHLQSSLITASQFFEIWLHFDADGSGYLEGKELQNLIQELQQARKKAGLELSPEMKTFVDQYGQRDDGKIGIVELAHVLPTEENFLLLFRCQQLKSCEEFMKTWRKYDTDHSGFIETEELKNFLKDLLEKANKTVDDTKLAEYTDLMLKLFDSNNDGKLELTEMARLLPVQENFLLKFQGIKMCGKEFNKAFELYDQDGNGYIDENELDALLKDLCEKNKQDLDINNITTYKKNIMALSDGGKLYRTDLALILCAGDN
UniProt P61024, sequence (P61024 whole entry, looked up): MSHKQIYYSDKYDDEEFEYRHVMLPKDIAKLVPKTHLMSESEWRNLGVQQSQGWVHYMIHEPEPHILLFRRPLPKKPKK
UniProt P19397, sequence (P19397 whole entry, looked up): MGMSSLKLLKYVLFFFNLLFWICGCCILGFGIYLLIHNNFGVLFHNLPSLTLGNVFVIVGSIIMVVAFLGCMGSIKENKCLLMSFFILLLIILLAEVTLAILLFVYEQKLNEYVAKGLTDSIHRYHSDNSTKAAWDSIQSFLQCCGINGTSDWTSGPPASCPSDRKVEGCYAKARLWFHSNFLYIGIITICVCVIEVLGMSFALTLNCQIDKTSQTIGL
UniProt P14854, sequence (P14854 whole entry, looked up): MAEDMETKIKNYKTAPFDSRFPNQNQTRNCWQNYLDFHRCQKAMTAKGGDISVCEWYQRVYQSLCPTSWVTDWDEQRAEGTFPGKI

log2 fold change, inactive:
CDK9 isoform 2 (UniProt P50750) 0.012, CD53 (UniProt P19397) 0.073, CHD3 isoform 3 (UniProt Q12873) -0.001, CASP2 (UniProt P42575) -0.004, CD55 isoform 7 (UniProt P08174) -0.006, CSK (UniProt P41240) 0.013, CCNK isoform 4 (UniProt O75909) 0.037, CIR1 (UniProt Q86X95) 0.024, CD151 (UniProt P48509) -0.121, CETN3 (UniProt O15182) 0.025, CHMP4B (UniProt Q9H444) 0.044, CCNDBP1 (UniProt O95273) 0.029, CAMSAP1 isoform 3 (UniProt Q5T5Y3) -0.003, CD81 (UniProt P60033) 0.019, CPT1A (UniProt P50416) 0.019, CKS1B (UniProt P61024) 0, CDK13 (UniProt Q14004) 0.065, CDCA2 (UniProt Q69YH5) -0.013, CNN3 (UniProt Q15417) -0.022, CORO2A (UniProt Q92828) 0.078, CRLF3 (UniProt Q8IUI8) 0.089, COMMD2 (UniProt Q86X83) 0.015, C4orf33 (UniProt Q8N1A6) 0.082, CEP128 (UniProt Q6ZU80) -0.064, CPQ (UniProt Q9Y646) 0.011, CSTF3 (UniProt Q12996) -0.064, CNTN4 (UniProt Q8IWV2) -0.148, COX6B1 (UniProt P14854) 0.078, CHD4 isoform 2 (UniProt Q14839) 0.007, CCNT1 (UniProt O60563) 0.038, CSNK2A1 (UniProt P68400) 0.113, CHEK1 (UniProt O14757) -0.057, CALB1 (UniProt P05937) -0.016, CA8 (UniProt P35219) 0.094, CCZ1 (UniProt P86791) 0.039, COG2 (UniProt Q14746) -0.103, CHERP (UniProt Q8IWX8) 0.026, CNN2 (UniProt Q99439) -0.011
